Source: PubChem BioAssay
A selection: hits, their analogues and other compounds. The true share with any hit is near 6.3%.
RORg inh – inhibitors of mouse ROR gamma transcriptional activity. P51450. Drosophila S2 Gal4-RORgamma UAS-luciferase reporter, 20 h. Potency, µM (doses to about 53.6 µM), inactives show top-dose activity change, negative = inhibition, most hits filed as inhibitors. hit rate 5.4% among 310,000. AID 2551; further: on the % scale 0 is the no-effect control and ±100 the full control effect; nearly all actives have a fitted effect of over 60% in size
Target sequence (P51450 whole entry, looked up, the tested form may be a part): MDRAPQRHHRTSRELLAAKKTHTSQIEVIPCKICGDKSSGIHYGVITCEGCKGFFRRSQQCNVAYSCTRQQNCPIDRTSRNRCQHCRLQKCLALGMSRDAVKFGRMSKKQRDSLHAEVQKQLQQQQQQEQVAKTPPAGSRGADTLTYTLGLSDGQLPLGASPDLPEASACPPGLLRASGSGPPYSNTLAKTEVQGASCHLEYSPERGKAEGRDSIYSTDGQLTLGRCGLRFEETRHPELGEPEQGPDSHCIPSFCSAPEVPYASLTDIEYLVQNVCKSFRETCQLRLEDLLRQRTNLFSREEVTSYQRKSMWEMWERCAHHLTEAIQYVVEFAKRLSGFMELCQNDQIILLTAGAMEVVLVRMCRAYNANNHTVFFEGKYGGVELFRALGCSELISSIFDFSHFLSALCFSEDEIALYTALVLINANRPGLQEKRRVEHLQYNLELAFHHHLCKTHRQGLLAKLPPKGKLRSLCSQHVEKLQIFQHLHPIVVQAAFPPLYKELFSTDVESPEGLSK
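Schneider cells (Drosophila), stable Gal4 DBD–ROR gamma + UAS-luc; 1 hr cmpd preincubation; Cu2+ induction 700 uM final; 20 hr ambient; luminescence.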
TGFb inhibitor – TGF-b pathway inhibition. hit rate 1.2% among 410,000. HepG2 CAGA-GFP TGF-b/SMAD3 reporter, GFP fluorescence, 18 h; TGF-beta stimulated, 500 pg/mL final. Potency, µM (series often up to 46.1 µM), inactives show at the highest dose activity, negative = inhibition, hits mostly inhibitors. AID 588855; further: on the % scale 0 is the no-effect control and ±100 the full control effect; nearly all actives have a fitted effect of over 65% in size
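GFP signal (ex488/em500-530) from TGF-beta-stimulated HEPG2 CAGA-GFP cells, 500 pg/mL final, 18 h at 37 degrees C in DMEM plus 1% FBS, normalized to unstimulated and DMSO-stimulated controls.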
HepG2 viability – counter-screen for TGF-b inhibitors: cytotoxicity in HepG2 cells. HepG2 CAGA-GFP viability, ATP luminescence, 18 h. Potency, µM (series often up to 46.1 µM), for inactives: top-dose activity change, negative = cytotoxicity, actives largely listed as cytotoxic. hit rate 0.76% among 410,000. AID 588856
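CellTiter-Glo luminescence gave cytotoxicity after 18 hours at 37 degrees C. The cells were HepG2 CAGA-GFP in 1% FBS DMEM, stimulated with 500 pg/mL TGF-beta after compound addition. %Activity was normalised to no-cell wells (complete cell-killing) and DMSO (no toxicity), and curves were fitted and classified.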
ATXN viability – cell viability loss in ATXN counter-screen. S2 cells (HEK-293 line with an ATXN2-luciferase reporter) viability, CellTiter-Fluor protease fluorescence, 24 h. Potency, µM (top dose mostly 56.7 µM), most hits filed as cytotoxic. hit rate 0.49% among 400,000. AID 651635; further: nearly all actives have a fitted effect of over 40% in size
VP16 counter – counter-screen for ROR gamma inhibitors: Gal4-VP16 reporter. Potency, µM (top dose mostly 53.6 µM), inactives show at the top dose activity, negative = inhibition, actives largely listed as inhibitors. hit rate 3.5% among 310,000. AID 2546. Drosophila S2 Gal4-VP16 UAS-luciferase, luminescence, 20 h;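 further: Gal4-VP16 expression switched on by copper sulfate through the metallothionein promoter; on the % scale 0 is the no-effect control and ±100 the full control effect; nearly all actives have a fitted effect of over 50% in size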
ATXN2 expr inh – inhibitors of ATXN2 expression; AID 1745845; HEK-293 ATXN2-luciferase reporter, luminescence, 24 h; hit rate 0.72% among 360,000; Potency, µM (top dose mostly 57 µM), for inactives: at the top dose activity change, negative = inhibition, most hits filed as inhibitors; further: on the % scale 0 is the no-effect control and ±100 the full control effect; nearly all actives have a fitted effect of over 55% in size
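qHTS (up to 57 uM final) was run with 24 h compound exposure of reporter cells at 37 °C. Each well was multiplexed: SteadyGlo luminescence measured ATXN2-luciferase expression after a fluorogenic Gly-Phe-AFC viability readout (25 uM final).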
An asterisk follows results filed as active; i = inactive; ? = inconclusive; / = no result given; [ ] = dose if it differs, or a comment. The call rests on the fitted dose curve; in most records, active means well fitted curve in the direction sought with a large enough effect; inconclusive means small, poorly fitted or top-dose-only effect, or another doubt; inactive means no such curve, though single readings can be large; an effect the other way counts as inactive or inconclusive. Potency means the concentration at half of the fitted maximal effect.

SMILES	RORg inh	TGFb inhibitor	HepG2 viability	ATXN viability	VP16 counter	ATXN2 expr inh
CCCn1c(NC(=O)c2ccc(F)cc2)nc2ccccc21	0.32µM*	21%	0%	i	2.5µM*	12%
CN(C)c1ccc(N2C(=O)CC(Sc3ccccc3C(=O)O)C2=O)cc1 (stereo not drawn)	?	4%	17%	i	16µM*	0%
O=[N+]([O-])c1cccc(-c2ccc(C(=S)N3CCN(c4ccc(F)cc4)CC3)o2)c1	6%	-8%	-18%	i	-14%	-10%
COc1cc(OC)c2c(-c3ccccc3)cc(=O)oc2c1C(CCN1CCCC(C)C1)c1ccc(N(C)C)cc1 (stereo not drawn)	?	?	-60%	20µM*	-28%	?
CCOc1cc(/C=N/n2c(COc3ccccc3)n[nH]c2=S)ccc1O	5µM*	5%	-17%	?	?	/
CCN(CC)c1ccc(/C=N/NC(=O)c2c(-c3ccccc3)noc2C)cc1	11µM*	12%	-3%	i	?	-7%
COCCn1c(=O)c(C)nc2cnc(N3CCN(C)CC3)nc21	-9%	/	/	/	0%	/
CC(=O)c1ccc(NC(=O)COc2ccccc2-c2nc(C(C)C)no2)cc1	/	-26%	3%	i	/	7%
Cc1cccc(NC(=S)NNC(=O)c2ccccc2OC(F)F)c1	?	-13%	-18%	i	?	7%
CCOC(=O)C1(CCc2ccccc2)CCN(C(=O)[C@@H]2C[C@@H](C)NC(=S)N2)CC1	11µM*	11%	-29%	i	?	27%
O=C(N/N=C/C=C/c1ccccc1)c1ccccn1	-36%	8%	-11%	i	-17%	13%
Cc1noc2ncnc(Sc3c(Cl)cccc3Cl)c12	-111%	?	11µM*	i	16µM*	7%
N=c1c(S(=O)(=O)c2ccccc2)cc2c(=O)n3ccccc3nc2n1Cc1ccco1	?	-22%	-16%	i	?	-21%
CCOC(=O)c1sc(N)c(C(=O)Nc2ccccc2OC)c1C	-29%	3%	-23%	?	-7%	-34%
O=C1c2ccccc2C(=O)c2cc(S(=O)(=O)Nc3ccccc3)ccc21	-14%	20µM*	-104%	i	?	-20%
COc1ccccc1Cc1c(-c2ccc(OC)c(OC)c2)nc2ccc(C)cn12	/	?	-19%	22µM*	/	0%
Cc1ccc(S(=O)(=O)Nc2ccc3c(c2)CC(=O)N([C@H](C)CO)C[C@@H](C)[C@H](CN(C)S(=O)(=O)c2ccccc2)O3)cc1	/	3%	1%	i	/	3%
COc1ccc(NC(=O)/C(Cl)=C(/Cl)S(=O)Cc2ccc(Cl)cc2)cn1 (stereo not drawn)	0.79µM*	2.2µM*	2.5µM*	2.8µM*	2.8µM*	2.5µM*
C=CC[C@@H]1C=C[C@H](Oc2ccc(C)cc2)[C@H](COC(=O)NCc2cccc3ccccc23)O1	18%[10 µM]	/	/	/	31%[10 µM]	/
CCOC(=O)c1oc2cccc(OCC(O)CNC(C)C)c2c1C (stereo not drawn)	-38%	20%	-33%	i	16µM*	?
CN(C)c1ccc(-c2c3ccccc3nc3ccccc23)cc1	/	3%	1%	/	/	/
Cc1nc(NC(=O)CSc2cc(C)c3ccccc3n2)c(Cl)cc1Cl	2.5µM*	3%	-39%	i	?	20%
N=c1c(-c2nc3ccccc3[nH]2)cc(C(=O)c2ccco2)nn1-c1ccccc1	2.8µM*	-18%	-22%	?	5µM*	?
COc1ccc(CN2Cc3ccccc3OC(c3ccccc3OC)C2)c(O)c1 (stereo not drawn)	/	/	/	i	/	/
Cc1cc(C)nc(Nc2nc(-c3ccccc3)cs2)n1	4.5µM*	1%	-25%	i	?	/
C/C(=N\NC(=O)c1nc2ccccn2c1C)c1ccco1	-12%	?	-19%	/	8%	46%
Cc1[nH]c2ccccc2c1CN1CCc2ccccc2C1	11µM*	-11%	-27%	i	?	-1%
